Data: PubChem BioAssay (NCI)
Several values for one entry are separate records, joined by “and”; a condition that tells them apart may be missing. Identical values can stand only once. Compounds without any hit were thinned out: in the full panel of roughly 83,000, 20% have a hit.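 Single-concentration screen, 48 h exposure, 96-well plates. Endpoint: percent growth. Below 10 = active.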 Activity calls are given as the source filed them.

Key:
Assay in all cases: NCI-60 one-dose screen, 48 h (100 = growth as untreated, 0 = no growth, -100 = all killed)
Settings in all cases: 10 µM unless noted
T-47D breast = test system: T-47D breast
BT-549 breast = test system: BT-549 breast
MDA-MB-435 melanoma = test system: MDA-MB-435 melanoma
SW-620 colon = test system: SW-620 colon
MCF7 breast = test system: MCF7 breast
HCT-116 colon = test system: HCT-116 colon
HCC-2998 colon = test system: HCC-2998 colon
KM12 colon = test system: KM12 colon

Measured: growth

CS(=O)(=O)Nc1cc(-c2ccc3ncnc(Nc4ccc(F)c(Cl)c4)c3c2)cnc1Cl
inactive: SW-620 colon 13.8% | HCC-2998 colon 16.1%
active: T-47D breast -7.45% | BT-549 breast -21.7% | MDA-MB-435 melanoma 9.94% | MCF7 breast 5.44% | HCT-116 colon 1.28% | KM12 colon 7.66%

Cc1nn(-c2nc(-c3cc4ccccc4oc3=O)cs2)c(C)c1N=Nc1ccccc1
inactive: T-47D breast 95.3% | BT-549 breast 99.7% | MDA-MB-435 melanoma 101% | SW-620 colon 103% | MCF7 breast 89.3% | HCT-116 colon 105% | HCC-2998 colon 111% | KM12 colon 100%

CCN(c1cc(-c2ccc(CN3CCC(/C=C/S(=O)(=O)c4ccccc4)CC3)cc2)cc(C(=O)NCc2c(C)cc(C)[nH]c2=O)c1C)C1CCOCC1
inactive: T-47D breast 71.6% | BT-549 breast 51.3% | MDA-MB-435 melanoma 76.8% | SW-620 colon 94% | MCF7 breast 44.3% | HCT-116 colon 56.9% | HCC-2998 colon 101% | KM12 colon 76.1%

CN(Cc1ccccc1)c1nc(Cl)c(C2CC(c3ccc(F)cc3)=NN2C=O)s1 (configuration not stated)
inactive: T-47D breast 85.5% | BT-549 breast 113% | MDA-MB-435 melanoma 96.8% | SW-620 colon 101% | MCF7 breast 86.7% | HCT-116 colon 86.9% | HCC-2998 colon 95.4% | KM12 colon 93.2%

CCCCC1=C(Br)C(=O)c2nc(C)ccc2C1=O
inactive: T-47D breast 65.7% | BT-549 breast 90% | MDA-MB-435 melanoma 102% | SW-620 colon 60.2% | MCF7 breast 82.1% | HCT-116 colon 42.7% | HCC-2998 colon 108% | KM12 colon 98.7%

Cc1ccc(C(=O)Nc2nc3c(s2)CN(Cc2ccccc2)CC3)cn1
active: MDA-MB-435 melanoma 7.68%
inactive: T-47D breast 83.8% | BT-549 breast 94.9% | SW-620 colon 69.8% | MCF7 breast 64% | HCT-116 colon 80.7% | HCC-2998 colon 77.9% | KM12 colon 49.6%

O=C(CCN1CCOCC1)Nc1cccc(-n2cc(-c3ccncc3)c(-c3ccc(Cl)c(O)c3)n2)c1
active: MDA-MB-435 melanoma -64.1%
inactive: T-47D breast 38.3% | BT-549 breast 11.6% | SW-620 colon 23.4% | MCF7 breast 11.4% | HCT-116 colon 21.1% | HCC-2998 colon 66.9% | KM12 colon 23.7%

CCN1CCN(C(=O)[C@]23CC[C@@H](C)[C@H](C)[C@@H]2C2=CC[C@@H]4[C@@]5(C)CCC(=O)C(C)(C)[C@@H]5CC[C@@]4(C)[C@]2(C)CC3)CC1
active: T-47D breast 8.54% | BT-549 breast -26% | SW-620 colon -50.4% | MCF7 breast 4.77% | HCT-116 colon -48.3% | HCC-2998 colon 0.569% | KM12 colon 6.9%
inactive: MDA-MB-435 melanoma 11%

Cc1ccc(-c2nc(C#N)c(S(=O)(=O)N(C)C)o2)cc1
inactive: T-47D breast 75.3% | BT-549 breast 77.4% | MDA-MB-435 melanoma 97.7% | SW-620 colon 81% | MCF7 breast 46.1% | HCT-116 colon 63.2% | HCC-2998 colon 93.1% | KM12 colon 95.4%

CCN(CC)CC(=O)Nc1ccc2ncnc(Nc3ccc(Oc4cccc(F)c4)c(Cl)c3)c2c1
inactive: T-47D breast 54.5% | BT-549 breast 78.5% | MDA-MB-435 melanoma 75% | SW-620 colon 67.6% | MCF7 breast 52.9% | HCT-116 colon 64.7% | HCC-2998 colon 53.1% | KM12 colon 51.5%

CC(=O)c1c(C)nc2ccccc2c1/C=C/c1cccc(C)c1
active: MDA-MB-435 melanoma 5.84%
inactive: T-47D breast 38.6% | BT-549 breast 64.2% | SW-620 colon 29.4% | MCF7 breast 24.2% | HCT-116 colon 32.9% | HCC-2998 colon 79.4% | KM12 colon 52.1%

CN1CCN(CCCN2c3ccccc3Sc3ccc(Cl)cc32)CC1
inactive: T-47D breast 63.5% | BT-549 breast 85.8% and 91.1% | MDA-MB-435 melanoma 30.3% and 42.4% | SW-620 colon 83.2% and 94% | MCF7 breast 37.2% and 63.8% | HCT-116 colon 57.5% and 70.6% | HCC-2998 colon 66.8% | KM12 colon 73.8% and 98.2%

Cc1nnc(NS(=O)(=O)c2ccc(N=Nc3ccc(N)nc3N)cc2)s1
inactive: T-47D breast 114% | BT-549 breast 90.4% and 108% | MDA-MB-435 melanoma 115% and 105% | SW-620 colon 108% and 106% | MCF7 breast 105% and 106% | HCT-116 colon 99.7% and 103% | HCC-2998 colon 105% | KM12 colon 104% and 103%

COC1=CC(c2ccc[nH]2)=N/C1=C\c1[nH]c(C)c(C(=O)Oc2ccccc2)c1C
active: T-47D breast -65.7% | BT-549 breast -15.4% | MDA-MB-435 melanoma -68.6% | SW-620 colon -20.9% | MCF7 breast -54.7% | HCT-116 colon -82.1% | HCC-2998 colon -81.6% | KM12 colon -66%

O=C1/C(=C/c2ccccc2[N+](=O)[O-])Cc2ccccc21
inactive: BT-549 breast 19.4% and 27.3% | MDA-MB-435 melanoma 28.4% and 36.3% | HCC-2998 colon 85% and 106% | KM12 colon 52% and 32.2%
9.87% (active) and 13% (inactive): MCF7 breast
active: SW-620 colon -56.2% and -45.4% | HCT-116 colon -76.6% and -25.5%
1.93% (active) and 64% (inactive): T-47D breast

CCN(C(=O)N1CCN(c2cc3c(cc2F)c(=O)c(C(=O)O)cn3C2CC2)CC1)c1nc(-c2ccccc2)cs1
active: BT-549 breast -9.57% | HCT-116 colon 6.31%
inactive: T-47D breast 55.4% | MDA-MB-435 melanoma 27.3% | SW-620 colon 23.3% | MCF7 breast 14.9% | HCC-2998 colon 21% | KM12 colon 21.1%

CCCCCCCCN(CCCCCCCC)CC(O)c1cc(Cl)ccc1OC (configuration not stated)
inactive: T-47D breast 51% | BT-549 breast 102% | MDA-MB-435 melanoma 83.6% | SW-620 colon 67.2% | MCF7 breast 54.7% | HCT-116 colon 35.7% | HCC-2998 colon 51.7% | KM12 colon 61.8%

O=c1c2c([nH]c3ccccc13)CCCC2
inactive: T-47D breast 105% and 55.5% | BT-549 breast 106% and 59% | SW-620 colon 92.6% and 16.1% | MCF7 breast 88.7% and 17.7% | HCT-116 colon 95.6% and 23.5% | HCC-2998 colon 55.5% | KM12 colon 99.2% and 19.7%
103% (inactive) and -56.9% (active): MDA-MB-435 melanoma

CCOC(=O)c1nnn(Cc2cc(=O)oc3c2ccc2ccccc23)c1C
inactive: T-47D breast 93.9% | BT-549 breast 108% | MDA-MB-435 melanoma 105% | SW-620 colon 107% | MCF7 breast 92% | HCT-116 colon 89.3% | HCC-2998 colon 106% | KM12 colon 104%

N#Cc1ccccc1OCC(=O)Nc1nc2c(s1)COc1ccccc1-2
inactive: T-47D breast 86.2% | BT-549 breast 122% | MDA-MB-435 melanoma 104% | SW-620 colon 103% | MCF7 breast 91.4% | HCT-116 colon 102% | HCC-2998 colon 103% | KM12 colon 105%

O=[N+]([O-])c1cc(C(F)(F)F)ccc1Sc1ccc(C(F)(F)F)cc1[N+](=O)[O-]
inactive: T-47D breast 70% | BT-549 breast 79.3% | MDA-MB-435 melanoma 21.3% | SW-620 colon 20.6% | MCF7 breast 67.7% | HCT-116 colon 10.7% | HCC-2998 colon 99.4% | KM12 colon 65.8%

CCN(CC)CC#CCOC(=O)[C@]1(C)CCC[C@]2(C)c3ccc(C(C)C)cc3CC[C@@H]12
inactive: T-47D breast 78.6% | BT-549 breast 92.7% | MDA-MB-435 melanoma 91.6% | SW-620 colon 87.7% | MCF7 breast 82.6% | HCT-116 colon 58.3% | HCC-2998 colon 91.5% | KM12 colon 85.3%

Cc1ccc(NC(=O)c2sc3nc(C)c(C(=O)c4ccccc4)cc3c2N)cc1
inactive: T-47D breast 87.7% | BT-549 breast 84.7% | MDA-MB-435 melanoma 39.5% | SW-620 colon 90.8% | MCF7 breast 70.9% | HCT-116 colon 97.7% | HCC-2998 colon 106% | KM12 colon 76.2%

CCCN1C(=O)/C(=c2\sc3n(c2=O)C2C(NN=3)N(CC)C(=O)N2CC)c2ccccc21 (configuration not stated)
inactive: T-47D breast 27.8% | BT-549 breast 20.8% | SW-620 colon 24.9% | HCC-2998 colon 15.5% | KM12 colon 20%
active: MDA-MB-435 melanoma -21.2% | MCF7 breast 9.94% | HCT-116 colon 7.6%

Nc1nc(N)c2c(n1)NC(c1cccc(Nc3ccnc4cc(C(F)(F)F)ccc34)c1)CC(c1ccc(F)cc1)=N2 (configuration not stated)
active: MDA-MB-435 melanoma -24.7%
inactive: T-47D breast 68.3% | BT-549 breast 100% | SW-620 colon 26.4% | MCF7 breast 16.7% | HCT-116 colon 22.4% | HCC-2998 colon 54% | KM12 colon 30.2%

COc1ccc(N2CCN(S(=O)(=O)c3oc(-c4ccccc4)nc3C#N)CC2)cc1
active: SW-620 colon 7.02%
inactive: T-47D breast 73.1% | BT-549 breast 77.5% | MDA-MB-435 melanoma 65.2% | MCF7 breast 31.2% | HCT-116 colon 15.4% | HCC-2998 colon 100% | KM12 colon 104%

N=C(N)c1ccc(-c2ccc(-c3ccc(F)cc3)s2)nc1
inactive: T-47D breast 76.3% | BT-549 breast 82.1% | MDA-MB-435 melanoma 70.2% | SW-620 colon 26% | MCF7 breast 21.9% | HCC-2998 colon 16.2% | KM12 colon 18.7%
active: HCT-116 colon 3.54%

O=C(O)c1ccccc1Cc1ccc(F)c2ccccc12
inactive: T-47D breast 101% and 108% | BT-549 breast 134% and 106% | MDA-MB-435 melanoma 110% and 109% | SW-620 colon 105% and 95.8% | MCF7 breast 99.2% and 102% | HCT-116 colon 120% and 101% | HCC-2998 colon 109% and 103% | KM12 colon 103% and 104%

Cn1cc(-c2nonc2-c2cn(C)c3ccc(Br)cc23)c2ccccc21
inactive: T-47D breast 23.6% | BT-549 breast 34% | SW-620 colon 14.7% | MCF7 breast 15.4% | HCT-116 colon 17.1% | HCC-2998 colon 67.9% | KM12 colon 23.3%
active: MDA-MB-435 melanoma -20.3%
